# A selection: hits, their analogues and other compounds. The true share with any hit is near 15%.
# SARS PLpro yeast = SARS-CoV PLP inhibition in yeast. S. cerevisiae expressing SARS-CoV PLpro, growth rescue. AID 485353. Potency, µM (top dose mostly 32.9 µM), for inactives: at the top dose activity, positive = growth rescue, actives largely listed as activators. 330,000 compounds, 0.19% hits; calls by dose curve; further: potency means the concentration at half of the fitted maximal effect; 0% is about no effect; nearly all actives have a fitted effect of over 55% in size
# HCMV antiviral = blocks human cytomegalovirus replication. activity change, negative = inhibition, % at 57.5 µM. AID 1259415. HFF cells, HCMV-luciferase reporter, 72 h; hits give low values. 410,000 compounds, 4.5% hits; in the data active means activity change below about -60%; inconclusive means no clear call, values can overlap the other calls; inactive means above about -39%; further: on the % scale 0 is the no-effect control and ±100 the full control effect
#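 Compounds were evaluated in HFFs infected with an HCMV luciferase reporter virus (MOI 1 PFU/cell). Luciferase in lysates collected 72 h post infection served as the replication measure.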
# Sm TGR block = S. mansoni TGR enzyme inhibition. 360,000 compounds, 3% hits. purified TGR, DTNB reduction, TNB absorbance 405 nm. Q962Y6. Potency, µM (doses to about 114 µM), for inactives: at the top dose activity change, negative = inhibition, usual class: inhibitors; further: potency means the concentration at half of the fitted maximal effect; on the % scale 0 is the no-effect control and ±100 the full control effect; nearly all actives have a fitted effect of over 60% in size
#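 Kinetic colorimetric format: TGR-catalysed, NADPH-driven DTNB reduction monitored via TNB absorbance. Enzyme dispensed at 20 nM; compound exposure 15 min at room temperature before reaction start.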
# Pf growth 48h = P. falciparum growth inhibition at 48 hours (one generation); P. falciparum luciferase growth in erythrocytes, 48 h; Potency, µM (top dose mostly 28.7 µM), inactives show at the highest dose activity change, negative = inhibition, most hits filed as inhibitors; 310,000 compounds, 5.9% hits; AID 504832; further: potency means the concentration at half of the fitted maximal effect; on the % scale 0 is the no-effect control and ±100 the full control effect
#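 Cell-based growth assay: transgenic P. falciparum expressing firefly luciferase, cultured in red cells within RPMI 1640 containing 0.5% w/v Albumax, 24 mM bicarbonate and gentamycin. A drop in luciferase activity indicates inhibition.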
# HCV inhibitor = HCV inhibition; Huh7.5.1 HCVcc-Cre infection, luciferase reporter, 44 h; Potency, µM (titrated, usually from 41.8 µM), for inactives: at the top dose activity change, negative = inhibition, usual class: inhibitors; 340,000 compounds, 3.4% hits; further: potency means the concentration at half of the fitted maximal effect; on the % scale 0 is the no-effect control and ±100 the full control effect
#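 Seed cells (1,000/well) for 4 h; treat with compound and infect with HCVcc-Cre, moi about 0.5. Incubate 44 h, then detect luciferase activity.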
# Pf growth 96h = P. falciparum growth inhibition at 96 hours; P. falciparum luciferase reporter growth, 96 h; Potency, µM (series often up to 28.7 µM), without a hit: at the highest dose activity change, negative = inhibition, usual class: inhibitors; 320,000 compounds, 6.9% hits; AID 504834; further: potency means the concentration at half of the fitted maximal effect; on the % scale 0 is the no-effect control and ±100 the full control effect
#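 Cell-based qHTS: luciferase-tagged P. falciparum in erythrocytes (2% hematocrit, 0.05% parasitemia final) incubated with compounds for 96 hours, 37 C, 5% CO2; luciferase detection reagent then added and luminescence measured.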
# Starred values were filed as active, the others as inactive; ? = inconclusive; · = no result shown; [ ] = remark or other dose. Unless noted, the call rests on the fitted dose curve; in most records, active means well fitted curve in the direction sought with a large enough effect; inconclusive means small, poorly fitted or top-dose-only effect, or another doubt; inactive means no such curve, though single readings can be large; an effect the other way counts as inactive or inconclusive.
SMILES,SARS PLpro yeast,HCMV antiviral,Sm TGR block,Pf growth 48h,HCV inhibitor,Pf growth 96h
COC(=O)c1sc2nc(CN3CCN(c4ccc(OC)cc4)CC3)[nH]c(=O)c2c1C,10%,-80*,-7%,4%,8%,?
CCCCCn1c(Sc2ccccc2)nc2c1c(=O)[nH]c(=O)n2C,1%,16,-6%,-6%,-6%,0%
CC(C)(C)c1ccc(S(=O)(=O)Nc2ccc(C(O)(C(F)(F)F)C(F)(F)F)cc2)cc1,·,-12,·,·,·,·
O=C(Nc1ccc(Cl)c(S(=O)(=O)N2CCCCC2)c1)c1ccco1,-3%,-20,-7%,?,-14%,?
COc1cc2c(cc1O)CC1c3c(cc(O)c(OC)c3-2)CCN1C (configuration not stated),-2%,-19,6%,?,-4%,-23%
Cc1ccc(S(=O)(=O)N(CC(=O)N/N=C/c2ccccc2C(=O)O)c2cc(Cl)cc(Cl)c2)cc1,0%,8,8%,12%,5%,?
Cc1ccc(NC(=O)c2ccc3c(=O)n4c(nc3c2)CCCCC4)cc1F,-4%,16,1%,-12%,10µM*,?
N#CC1=C(N)Oc2cc(N)ccc2C1c1ccc(F)cc1F (configuration not stated),-5%,38,0%,1%,?,5.9µM*
COc1ccc(CNC(=O)c2cc(-c3cccc(Cl)c3)on2)cc1,·,-9,8%,·,·,·
Cc1ccc(C(=O)OCn2ncc(Cl)c(Cl)c2=O)cc1,-37%,-102*,4µM*,?,2.5µM*,?
CCOc1ccc(N(CC(=O)NC2CCCC2)C(=O)CSc2nnc(COc3ccccc3)o2)cc1,-9%,?,18%,·,22µM*,7.4µM*
COc1ccc2ccccc2c1CNC(C)c1ccccc1 (configuration not stated),1%,-11,-17%,-53%,5.6µM*,?
O=C(OCc1cn([C@H]2C[C@H](c3ccccc3)N(CC3CCCCC3)C[C@@H]2O)nn1)c1ccccc1,·,3,·,·,·,·
Cc1ccn2c(NC3CCCC3)c(-c3cccs3)nc2c1,-3%,-27,20µM*,36%,-18%,90%
CN(C)c1cc2c3ccccc3n(C)c2cc1N,·,51,·,·,?,·
COc1cccc(N(C(=O)c2cnccn2)C(C(=O)NC2CCCCC2)c2ccc(Cl)cc2)c1 (configuration not stated),4%,-20,-7%,?,6%,?
CC(=O)c1cccc(NC(=O)CSc2ccc(-c3ccco3)nn2)c1,-7%,-29,?,-10%,?,-23%
Cc1cc(=O)[nH]c(NN=Cc2cc(Br)ccc2O)n1,·,-100*,·,·,?,·
Nc1cc(Cl)ccc1N1CCCC1,-2%,-22,?,2.1µM*,6%,?
CCOCCn1c(=O)c2c(nc3n2CCCN3CCc2ccccc2)n(C)c1=O,4%,9,3%,?,-4%,15µM*
CCCCN(C(=O)CCCc1nc2ccccc2s1)c1c(N)n(CC(C)C)c(=O)[nH]c1=O,·,?,-15%,?,26%,?
CCCC(=O)c1cn(CC(=O)OC)c2ccccc12,?,11,3%,7%,6%,1µM*
Cc1ccc(C(=O)C2=C(O)C(=O)N(Cc3ccco3)C2c2cccc(Br)c2)o1 (configuration not stated),3%,-27,11µM*,17%,3%,50%
CC1(C2CC2)NC(=O)N(CC(=O)N2CCN(c3ccccc3Cl)CC2)C1=O (configuration not stated),0%,5,0%,2%,15%,11%
Cc1cc(C)nc(NNS(=O)(=O)c2ccc(Cl)cc2)n1,3%,-61*,·,·,-27%,·
SMILES,SARS PLpro yeast,HCMV antiviral,Sm TGR block,Pf growth 48h,HCV inhibitor,Pf growth 96h
O=C(OCC(=O)c1ccccc1Cl)C1=NN(c2ccccc2)C(=O)CC1,-1%,13,·,·,-5%,·
CCOc1ccc(C(=O)NCC(=O)NCC(c2ccco2)N2CCCCC2)cc1 (configuration not stated),0%,-33,89µM*,19%,1%,49%
CCn1c(SCC(=O)Nc2nncs2)nnc1C(C)NC(=O)c1ccccc1Br (configuration not stated),7%,-22,20%,-9%,0%,-7%
C[C@@H]1CN([C@@H](C)CO)S(=O)(=O)c2ccc(Br)cc2O[C@H]1CN(C)Cc1ccc(-c2ccccc2)cc1,·,-22,·,·,·,·
CC(C)CNC(=S)N1CCC(C(=O)c2ccc3c(c2)OCCO3)CC1,-1%,-63*,·,-9%,?,37%
CCOC(=O)c1c(CN(C)C)n(-c2ccc(C)cc2)c2cc(Br)c(O)cc12,3%,-7,-20%,0.74µM*,?,0.33µM*
COC(=O)C1=C(c2cccc(C#N)c2)C[C@@H]2CC[C@H]1N2C(=O)NCCOc1ccccc1Cl,1%,-35,0%,13µM*,4%,?
CCN(CC)S(=O)(=O)c1cc(NC(=O)c2cc(-c3ccccn3)nc3ccccc23)ccc1C,-6%,15,5%,9.3µM*,14µM*,?
CCOc1ccccc1N(CC)C(=O)c1ccc2c(=O)n3c(nc2c1)CCCCC3,2%,?,1%,?,-26%,12µM*
S=C(NN=Cc1ccccn1)N(Cc1ccccn1)Cc1ccccn1,·,-77*,·,·,1.3µM*,·
Cc1ccc(-c2c[n+](CC(=O)Nc3nc(-c4ccc(F)cc4)cs3)c3n2CCC3)cc1,4%,?,-3%,?,?,3.7µM*
CCOC(=O)c1sc(NC(=O)CN2C(=O)NC3(CCC(C)CC3)C2=O)c(C(=O)OCC)c1C (configuration not stated),15%,-18,1%,?,-6%,-7%
CCCCn1c(N)c(N(CC(C)C)C(=O)CSCC(=O)Nc2ccc(C)cc2)c(=O)[nH]c1=O,-2%,7,4%,?,23%,?
OC[C@H]1O[C@@H](c2nc3ccc(-c4nc(-c5ccc(Br)cc5)no4)cc3[nH]2)C[C@@H]1O,·,-20,·,·,·,·
CCn1ccc2cc(S(=O)(=O)N3CCC(C(=O)NCCOC)CC3)ccc21,·,3,?,·,·,·
COc1ccc([N+](=O)[O-])cc1NC(=O)C(C)OC(=O)c1ccccc1C(=O)c1ccc(Cl)cc1 (configuration not stated),13%,-65*,-4%,?,?,?
C=CCNc1nc(NC(C)(C)CO)nc(OC)n1,-2%,-14,-5%,-16%,8%,?

# Screening results (PubChem)
